Screening data deposited in PubChem by Broad Institute.
The list is not random: actives were taken first. Their share in the collection is about 3.8%.
esBAF inh: inhibitors of esBAF chromatin remodeling in mouse ES cells. 2% of 350,000 active. Bmi1-luciferase knock-in reporter, 24 h; 100% = twice the neutral-well signal. reporter increase, % at 12.5 µM; in the data active = activation above about 40%; inconclusive = no clear call, values can overlap the other calls;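 also: 0% = median of the plate's neutral control wells and 100% = double that signal; a rise in the Bmi1 reporter signal indicates esBAF inhibition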
HSF1 activator: increases HSF-1 driven luciferase reporter signal; 1.7% of 300,000 active; NIH3T3-HGL HSF-1 luciferase reporter, MG132, 8 h; 100% = twice DMSO control signal; AID 504408; activation, % at 9 µM;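 active = mean replicate activation of at least 50% with a set share of replicates each reaching 50%; inconclusive = only one of those two conditions met; inactive = mean below 50% and too few replicates reaching it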;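 also: 0% = median of the neutral control wells and 100% = twice that signal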
Wnt bcat act: activators of Wnt/beta-catenin signaling. activation, % at 9.35 µM. AID 743398. 1.2% of 300,000 active. Wnt/beta-catenin reporter cell assay, activator, plate reader; in the data active = activation above about 30%, passing the limit was not always enough; inconclusive = no clear call, values can overlap the other calls;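 also: 0% = neutral control wells and 100% = positive control wells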
MITF TRPM1 HTS: activators of MITF-driven TRPM1 promoter activity in SK-MEL-5 cells; activation, % at 12.5 µM; SK-MEL-5 TRPM1-promoter luciferase, 24 h; % of positive control, neutral wells = 0; AID 588334; 0.75% of 300,000 active;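 active = mean activation of at least 80% with every replicate also reaching 80%; inconclusive = mean reaches 80% but some replicate falls short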;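 also: 0% = neutral control wells and 100% = parthenolide positive control wells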
HSF1 inh: HSF1 inhibition; NIH3T3-HGL HSE-luciferase, MG132-induced, luminescence 8 h; active compounds read low; activity change, negative = inhibition, % at 7.5 µM (by protocol); 0.77% of 300,000 active;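 active = more than half of replicate wells show activity change below -50%, luminescence cut by over half; inconclusive = some wells, but at most half, below -50%; inactive = no replicate well below -50%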;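 also: luciferase reports HSF-1 transcriptional activity via heat shock element; 0% = median of DMSO wells and -100% = zero luminescence signal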
Ring1 derepress: de-represses Ring1 in mouse ESCs, confirming esBAF inhibition; shares compounds with esBAF inh; mouse ESC E14, Ring1 mRNA RT-qPCR fold change; fold change at 33 µM; 550 tested, under 10 active;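 active = Ring1 gene expression raised more than 2-fold over untreated cells in both replicates at either tested dose; inconclusive = only one replicate above 2-fold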;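 also: Ring1 transcript normalised to actin housekeeping signal by TaqMan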
esBAF Fgf4 qPCR: represses Fgf4 in mouse ESCs, confirming esBAF inhibition; 4% of 550 active; Fgf4 expression fold change at 33 µM; shares compounds with esBAF inh; mouse ESC E14, Fgf4 mRNA qPCR fold change; active compounds read low;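 active = Fgf4 expression under 0.8 fold of control in both repeat measurements at one or both tested doses; inconclusive = under 0.8 fold in just a single repeat measurement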;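 also: Fgf4 transcript normalised to actin in duplex TaqMan qPCR; cells exposed to compound for 24 h before lysis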
Bmi1 derepress: esBAF inhibition confirmed by Bmi1 de-repression; AID 743180; mouse ESE14 ES cells, Bmi1 mRNA qPCR fold; active compounds read high; 550 tested, under 10 active; shares compounds with esBAF inh; fold change at 33 µM;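 active = Bmi1 expression fold change above 6 at either tested concentration, seen in replicate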;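 also: higher fold means more Bmi1 de-repression and stronger esBAF inhibition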
A549 tox SP: kills or reduces viability of A549 cells | shares compounds with esBAF inh | A549 cytotoxicity, plate reader | cell viability change % (negative = cytotoxic), % at 25 µM, hits read low | 550 tested, under 10 active | AID 743188; call rule not given here
HepG2 tox SP: kills or reduces viability of HepG2 cells | activity change, negative = inhibition, % at 25 µM | shares compounds with esBAF inh | 4% of 550 active | HepG2 cytotoxicity, plate reader; active compounds read low; in the data active = activity change below about -50%
HEK293 cytotox SP: kills or reduces viability of HEK293 cells; shares compounds with esBAF inh; HEK293 cytotoxicity, plate reader; activity change, negative = inhibition, % at 25 µM, hits read low; 3% of 550 active; AID 743190; in the data active = activity change below about -38%, passing the limit was not always enough
* marks the source's active call; other numbers are inactive results.

`Cc1ccc(S(=O)(=O)N(C)C[C@@H]2Oc3ccc(NS(C)(=O)=O)cc3CC(=O)N([C@H](C)CO)C[C@H]2C)cc1` gave esBAF inh 6.
COc1ccc(CNC(=O)c2ccc(-c3ccccc3)cc2)cc1 was read as esBAF inh 62*, HSF1 activator inconclusive, MITF TRPM1 HTS 56, HSF1 inh 34, Ring1 derepress 1.3, esBAF Fgf4 qPCR 1.1, Bmi1 derepress 1.4, A549 tox SP 1, HepG2 tox SP -46 and HEK293 cytotox SP -4.
Cc1ccc(Nc2ncnc3sc(C)c(C)c23)cc1 was read as esBAF inh 59*, HSF1 activator 8, MITF TRPM1 HTS 41, HSF1 inh 1, Ring1 derepress 1.2, esBAF Fgf4 qPCR 0.92, Bmi1 derepress 1.4, A549 tox SP -2, HepG2 tox SP -12 and HEK293 cytotox SP -3.
`O=C1C=C(Nc2cccc3cccnc23)c2ccccc2C1=O` gave esBAF inh 4, HSF1 activator 26, Wnt bcat act -1 and HSF1 inh 8.
`Cc1ccc(NC(=O)CN2C(=O)NC3(CCCC3)C2=O)c(Cl)c1` gave esBAF inh -1, HSF1 activator -87, Wnt bcat act -1, MITF TRPM1 HTS 11 and HSF1 inh -84*.
For c1ccc(Nc2nc(-c3ccncc3)cs2)cc1 the results were esBAF inh 59*, HSF1 activator 32, MITF TRPM1 HTS 144*, HSF1 inh 21, Ring1 derepress 1.4, esBAF Fgf4 qPCR 1.1, Bmi1 derepress 3.5, A549 tox SP -11, HepG2 tox SP 43 and HEK293 cytotox SP -8.
Screening CCn1c(NCc2cccs2)nc2ccccc21 returned esBAF inh 7, HSF1 activator 24, Wnt bcat act -1, MITF TRPM1 HTS -1 and HSF1 inh 4.
For O=C(CC(NC(=O)OCc1ccccc1)c1nn[nH]n1)OCc1ccccc1 (configuration not stated) the results were esBAF inh 75*, Wnt bcat act 15, Ring1 derepress 1.3, esBAF Fgf4 qPCR 0.97, Bmi1 derepress 1.5, A549 tox SP -9, HepG2 tox SP -17 and HEK293 cytotox SP -3.
Screening Cc1cc(-c2nnc(-c3cccc(C(F)(F)F)c3)o2)no1 returned esBAF inh 59*, Wnt bcat act 19, MITF TRPM1 HTS 61, Ring1 derepress 1.2, esBAF Fgf4 qPCR 0.85, Bmi1 derepress 1.6, A549 tox SP 3, HepG2 tox SP -46 and HEK293 cytotox SP -9.
`O=C1c2ccccc2C(=O)N1CCCc1c[nH]c2ccccc12` gave HSF1 activator 32, MITF TRPM1 HTS 44 and HSF1 inh 26.
Screening CCS(=O)(=O)NCC[C@@H]1CC[C@@H](NC(=O)Cc2ccccn2)[C@H](CO)O1 returned esBAF inh -7.
Screening CO[C@@H]1CN(C)C(=O)c2ccc(NC(=O)C3CC3)cc2OC[C@@H](C)NC[C@H]1C returned esBAF inh 1.
`O=[N+]([O-])c1ccc(CSc2nnc3ccccn23)cc1` gave HSF1 activator 41, Wnt bcat act 0, MITF TRPM1 HTS 1 and HSF1 inh 17.
For CCOC(=O)C1CCCCN1C(=O)c1oc2c(Cl)cc(C)cc2c1C (configuration not stated) the results were esBAF inh 2, HSF1 activator 8, Wnt bcat act -1, MITF TRPM1 HTS 5 and HSF1 inh 10.
O=C(Nc1ncc(Cc2ccc(SC(F)F)cc2)s1)c1ccccc1 was read as esBAF inh 13, HSF1 activator 21, Wnt bcat act 7, MITF TRPM1 HTS 12 and HSF1 inh 15.
CNc1cncc(-c2cccc(OC)c2F)n1 was read as esBAF inh 63*, Wnt bcat act 17, Ring1 derepress 1.2, esBAF Fgf4 qPCR inconclusive, Bmi1 derepress 1.4, A549 tox SP -3, HepG2 tox SP -8 and HEK293 cytotox SP 4.
Screening O=C(NC1CCCC1)c1cc(-c2ccc(Cl)c(Cl)c2)on1 returned esBAF inh 64*, HSF1 activator 24, Wnt bcat act 21, MITF TRPM1 HTS 107*, HSF1 inh 12, Ring1 derepress 1, esBAF Fgf4 qPCR 0.87, Bmi1 derepress 1.6, A549 tox SP 0, HepG2 tox SP -31 and HEK293 cytotox SP 1.
For Cc1noc(C)c1NC(=O)N(C)C[C@@H]1OCCCC[C@H](C)Oc2ccc(NC(=O)Cc3ccccc3)cc2C(=O)N([C@@H](C)CO)C[C@@H]1C the results were esBAF inh 2.
`O=C(CN(C(=O)Cn1nnc(-c2ccc(F)cc2)n1)c1ccc(F)c(Cl)c1)NCC1CCCO1` (configuration not stated) gave HSF1 activator 4, Wnt bcat act 41*, MITF TRPM1 HTS 9 and HSF1 inh 2.
`COc1ccc(C(=O)N2CCc3ccccc32)cc1` gave esBAF inh 68*, HSF1 activator 17, Wnt bcat act 6, HSF1 inh 5, Ring1 derepress 0.97, esBAF Fgf4 qPCR 0.88, Bmi1 derepress 1.5, A549 tox SP -4, HepG2 tox SP -9 and HEK293 cytotox SP -6.
For COCC(=O)Nc1ccc2c(c1)C(=O)N(C)C[C@@H](OC)[C@H](C)CN(Cc1cc(-c3ccccc3)on1)[C@H](C)CO2 the results were esBAF inh 3.
For Cc1cccc(OCCCC(=O)Nc2ccccc2C(F)(F)F)c1 the results were esBAF inh -5, HSF1 activator -15, Wnt bcat act -5, MITF TRPM1 HTS 5 and HSF1 inh 7.
`C[C@@H]1CN([C@H](C)CO)C(=O)c2cc(N(C)C)ccc2O[C@H]1CN(C)C(=O)Nc1ccc2c(c1)OCO2` gave esBAF inh -3.
Screening Cc1ccc(C(=O)Nc2ccc(Br)c(C(F)(F)F)c2)cc1 returned esBAF inh 74*, HSF1 activator 26, MITF TRPM1 HTS 84*, HSF1 inh 10, Ring1 derepress 1.1, esBAF Fgf4 qPCR 0.93, Bmi1 derepress 2.8, A549 tox SP -5, HepG2 tox SP 7 and HEK293 cytotox SP -56*.
`Fc1cc(Cl)cc2ccc(-c3ccccc3)nc12` gave esBAF inh 56*, Wnt bcat act 6, Ring1 derepress 1.5, esBAF Fgf4 qPCR 0.98, Bmi1 derepress 1.8, A549 tox SP 9, HepG2 tox SP 67 and HEK293 cytotox SP -5.
